# Experimental data reported in PubChem BioAssay (Tox21).
# Inconclusive results are not listed. Entries that show only a call come without a potency. A structure can be active in one record and inactive in another. Activity calls are given as the source filed them. The call rests on the fitted dose curve.
# Molecular target: Beta-2 adrenergic receptor (Homo sapiens) (UniProt P07550)
# Assay: Adrenergic beta2 receptor (ADRB2) small molecule antagonists, cell-based qHTS assay (AID 1963592); further: nearly all actives have a fitted effect of over 50% in size
# Details: CHO-ADRB2 cells, isoproterenol-stimulated cAMP HTRF ratio, 0.5 h; series mostly up to 92.4 µM; activity change, negative = inhibition: at the top concentration
# From the text: U.S. Tox21 Program National Center for Advancing Translational Sciences [NCATS] Division of Preclinical Innovation [DPI] U.S. Environmental Protection Agency [EPA] National Institutes of Environmental Health Sciences [NIEHS] National Toxicology Program [NTP] U.S. Food and Drug Administration [FDA] Tox21 Assay Overview: Beta adrenergic receptors (Beta-ARs) belong to the G-protein coupled receptor (GPCR) superfamily, includes three subtypes - beta1, beta2, and beta3. Beta1-AR is the predominant receptor subtype expressed in the heart, and beta2-AR is expressed in the kidney, lung, blood vessel and in the heart, and beta3 is found in the adipocytes. Beta1 and 2 ARs couple to Gs protein and elevate cyclic adenosine mono phosphate (cAMP), which activates protein kinase A and leads to the downstream signaling responsible for the physiological actions. Beta-AR agonists or antagonists are the most prescribed therapeutic agents for heart failure and asthma, and these were one of the first target receptors for the rational drug design. Tox21 10K compound library was screened using the cAMP-Gs dynamic assay (Cisbio Bioassays, Shelton, CT) to identify agonists/antagonists of the Gs-coupled human adrenergic, beta2 receptor (ADRB2) in the CHO-ADRB2 cell line (Codex BioSolutions, Inc. Gaithersburg, MD), which stably over-expresses ADRB2. The principle of cAMP-Gs dynamic assay is based on HTRF technology, which facilitates the fluorescence resonance energy transfer (FRET) between donor Europium cryptate and acceptor d2-labeled cAMP. The cAMP generated within cells competes with the red acceptor, d2-labled cAMP, for binding to the monoclonal anti-cAMP-cryptate (Europium donor). An increase in intracellular cAMP leads to the disruption of FRET signal, and the signal is inversely proportional to the cAMP concentration. Propranolol HCl (Sigma-Aldrich, St. Louis, MO) was used as a positive control in the screening.
# Tox21 Assay Protocol Summary: CHO-ADRB2 cells were dispensed at 1,000/well in 4uL assay medium into white/solid 1536-well plates (Greiner Bio-One North America Inc., Monroe, NC) using a Multidrop Combi dispenser (ThermoFisher Scientific, Waltham, MA). The assay plates were incubated at 37C and 5% CO2 for an overnight (18-20hr). Then positive control and test compounds dissolved in DMSO were transferred to the assay plates at 23nL using a Pintool station (Wako, San Diego, CA). Following the compound and positive control transfer, 1uL agonist-stimulation mix containing 1nM Isoproterenol HCl, 100uM IBMX and 25uM Ro-20-1724 was added to each well of the assay plates using BioRAPTR Flying Reagent Dispenser (FRD, Beckman Coulter, Brea, CA). The assay plates were incubated at room temperature for 0.5hr. Then 2.5ul each d2-labled cAMP and anti-cAMP-cryptate solutions were added separately to each well of the assay plates using an FRD and the assay plates were incubated at room temperature for 1hr. The fluorescence signal was measured at two different wavelengths (665nm and 615nm) using an Envision plate reader (Perkin Elmer, Shelton, CT). Data were expressed as the ratio of 665 nm/615 nm.
# Potency means the concentration at half of the fitted maximal effect.
# Chain of Beta-2 adrenergic receptor (Homo sapiens) (P07550 whole entry, looked up): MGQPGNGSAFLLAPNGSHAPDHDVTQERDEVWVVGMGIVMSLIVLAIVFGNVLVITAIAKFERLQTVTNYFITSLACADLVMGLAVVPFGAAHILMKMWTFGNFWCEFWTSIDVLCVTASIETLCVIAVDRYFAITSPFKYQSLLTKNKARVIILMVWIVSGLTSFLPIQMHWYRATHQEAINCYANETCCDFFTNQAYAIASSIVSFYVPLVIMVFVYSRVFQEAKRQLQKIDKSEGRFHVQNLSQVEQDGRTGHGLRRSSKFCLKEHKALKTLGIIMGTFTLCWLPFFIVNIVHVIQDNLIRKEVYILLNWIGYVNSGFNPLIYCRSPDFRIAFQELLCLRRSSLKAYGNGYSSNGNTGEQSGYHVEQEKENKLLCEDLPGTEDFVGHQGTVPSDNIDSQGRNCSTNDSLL
Structure (SMILES),Potency,"activity change, negative = inhibition"
OB(O)O,inactive,–
Cc1ccccc1Cl,inactive,–
C=CCNCC=C,inactive,–
C/C=C/c1ccc(OC)cc1,inactive,–
CN(C)CCOCCN(C)C,inactive,–
C=Cc1ccc(C)cc1,inactive,–
Cc1cccc(Nc2cc(Cl)nc(SCC(=O)O)n2)c1C,inactive,–
O=C(O)Cc1c[nH]c2ccccc12,inactive,–
Oc1c(Cl)cc(Cl)cc1Sc1cc(Cl)cc(Cl)c1O,55.4 µM (active) and inactive,–
Cc1cc(C2(c3cc(C)c(O)cc3C)OS(=O)(=O)c3ccccc32)c(C)cc1O,–,-0.99% (inactive)
c1ccc2n[nH]nc2c1,inactive,–
COC(=O)/C=C\C(=O)OC,inactive,–
N[C@@H](Cc1cc(I)c(Oc2ccc(O)c(I)c2)c(I)c1)C(=O)O,inactive,–
CN(C)CCCN,inactive,–
O=C(O)CS,inactive,–
NNCCc1ccccc1,inactive,–
c1ccc(Nc2ccccc2)cc1,inactive,–
CCN(CC)C(=S)SSC(=S)N(CC)CC,inactive,–
OCCc1ccccc1,inactive,–
CCOC(=O)NNc1nncc2ccccc12,–,0.196% [at 42.5 µM] (inactive)

Structure (SMILES),Potency,"activity change, negative = inhibition"
CCCCC(CC)COC(=O)c1ccc(N(C)C)cc1 (stereo not given),inactive,–
OCC1CCCO1 (stereo not given),inactive,–
O=C(OCc1ccccc1)c1ccc(O)cc1,inactive,–
CCCCCC(N)=O,inactive,–
CC1(C)S[C@@H]2[C@H](NC(=O)[C@H](N)c3ccccc3)C(=O)N2[C@H]1C(=O)O,inactive,–
CCC(O)OCCCOC (stereo not given),inactive,–
CCOCCOCCO,inactive,–
CC(C)OC(=O)COc1ccc(Cl)cc1Cl,inactive,–
CC(C)CC(=O)CC(C)C,inactive,–
C=CCCCCCCCCCC,inactive,–
CN1C(=O)CC[C@H]1c1cccnc1,inactive,–
CCCCC(CC)COC(=O)/C=C/c1ccc(OC)cc1 (stereo not given),inactive,–
NC(=S)NNC(N)=S,inactive,–
Cc1cc(=O)[nH]c(=S)[nH]1,inactive,–
OCCOCCOCCO,inactive,–
C=C(C)C1CC=C(C)C(OC(C)=O)C1 (stereo not given),inactive,–
CC(=O)Nc1c(I)c(NC(C)=O)c(I)c(C(=O)O)c1I,inactive,–
C=C(C#N)C(=O)OCC,–,8.16% (inactive)
O=C(O)c1ccc(S(=O)(=O)N(Cl)Cl)cc1,inactive,–
CC(=O)NS(=O)(=O)c1ccc(N)cc1,inactive,–
